Screen size: about 16,000 compounds; about 250 (1.6%) were called active. This is one part of a sample in which actives are shown more often than they occur.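 Rule for the calls: active = inhibition above the average over every tested compound plus 3 SD (cut at about 40% in these data); inactive = the rest.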
What follows are molecules tested on Hepatitis C virus NS3 helicase (assay: HCV NS3 helicase inhibitors, primary screen, biochemical, fluorescence polarization, ChemBridge library (AID 687043)). Settings: NS3h Cy5-dT15 DNA binding, at 100 µM, active compounds read high.

Structure (SMILES)	inhibition
CCOc1cc(C=C2C(=O)NC(=O)NC2=O)cc(Br)c1OCCOc1ccccc1C	51.3% (active)
COc1cccc(CN2CCN(Cc3ccccc3OC)CC2)c1	-10.1% (inactive)
Nc1ccc(Cc2ccc(N)c(Cl)c2)cc1Cl	7.3% (inactive)
COc1cc(C)cc2oc(=O)c3c(c12)CCC3	-2.5% (inactive)
Cc1ccccc1CN1CCN(C(=O)COc2ccc(Cl)cc2)CC1	8.5% (inactive)

From PubChem BioAssay AID687043 (Milwaukee Institute for Drug Discovery, 2013)
